Screening results deposited in PubChem BioAssay by National Center for Advancing Translational Sciences (NCATS).
A selection: hits, their analogues and other compounds. The true share with any hit is near 19%.
HT1080NT lethal – kills 2HG-producing HT-1080-NT fibrosarcoma cells; HT-1080-NT fibrosarcoma viability, CellTiter-Glo ATP luminescence, 48 h; Potency, µM (top dose mostly 46.1 µM), for inactives: top-dose activity, negative = less viability, hits mostly cytotoxic; hit rate 1.6% among 360,000; AID 686970;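 further: NT is the 2HG producing partner of a matched IDH1 knockdown line; 0% = DMSO-treated cells and -100% = media-only wells without cells; nearly all actives have a fitted effect of over 55% in size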
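HT-1080-NT; 750 cells/well; 5% FBS RPMI; 48 h compound, 37 degrees C; CellTiter-Glo luminescence; curve fitting and curve-class assignment.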
DT40 TDP1 CPT – growth inhibition of DT40 Tdp1-/-;hTDP1 cells with camptothecin (screen for TDP1 inhibitors); chicken DT40 Tdp1-/-;hTDP1 cells + 20 nM CPT, ATP luminescence, 48 h; Potency, µM (series often up to 46.2 µM), without a hit: top-dose activity change, negative = growth inhibition, most hits filed as inhibitors; hit rate 12% among 420,000; further: nearly all actives have a fitted effect of over 55% in size
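Chicken DT40 Tdp1-/- cells complemented with human TDP1, 400 cells/well, exposed to compounds plus 20 nM camptothecin for at least 48 h at 37 C; viability read as ATP content by CellTiter-Glo luminescence.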
KB-V1 cytotox – KB-V1 MDR subline cytotoxicity; KB-V1 MDR cells viability, CellTiter-Glo, 72 h; AID 1347076; hit rate 3.4% among 400,000; Potency, µM (doses to about 46.1 µM), most hits filed as cytotoxic; further: nearly all actives have a fitted effect of over 60% in size
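KB-V1 cells (P-gp-expressing MDR subline of KB-3-1) in phenol-red-free DMEM with 10% FBS were exposed to library compounds over a concentration series for 72 h at 37 degrees C. Viability read by CellTiter-Glo luminescence; concentration-effect curves fitted after normalization.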
KB-3-1 tox – KB-3-1 parental cell cytotoxicity. KB-3-1 viability, CellTiter-Glo ATP luminescence, 72 h. hit rate 1.4% among 400,000. Potency, µM (highest dose often 46.1 µM), usual class: cytotoxic; further: nearly all actives have a fitted effect of over 60% in size
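Using CellTiter-Glo luminescence, growth of non-resistant KB-3-1 adenocarcinoma cells is assessed 72 h after pin-tool compound addition at 37 °C. Normalized responses across the concentration series yield fitted curves.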
HT1080 IDH1KD tx – kills HT-1080 cells with IDH1 knockdown | AID 686971 | hit rate 2% among 360,000 | Potency, µM (series often up to 46.1 µM), without a hit: top-dose activity, negative = toxicity, hits mostly cytotoxic | HT-1080 IDH1 knockdown viability, ATP luminescence, 48 h;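 further: 0% = DMSO wells and -100% = cell-free medium wells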
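Knockdown cells (IDH1KD HT-1080) received compounds 2 h after plating at 750 cells/well and were kept 48 h at 37 °C in 5% FBS RPMI. A CellTiter-Glo luminescence read gave % activity for curve fitting.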
DT40 TDP1 no CPT – qHTS for Inhibitors of human tyrosyl-DNA phosphodiesterase 1 (TDP1): qHTS in cells in absence of CPT | hit rate 15% among 420,000 | DT40 Tdp1-/- hTDP1 cells, no CPT, ATP luminescence, 48 h | Potency, µM (top dose mostly 46.2 µM), without a hit: at the highest dose activity change, negative = growth inhibition, actives largely listed as inhibitors; further: nearly all actives have a fitted effect of over 55% in size
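Luminescent ATP content (CellTiter-Glo) served as the growth readout. Knockout chicken DT40 cells expressing human TDP1 were exposed to compounds without camptothecin for a minimum 48 hr at 37 °C.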
Starred values were filed as active, the others as inactive; i = inactive; u = inconclusive; x = no result shown. The call rests on the fitted dose curve; in most records, active means well fitted curve in the direction sought with a large enough effect; inconclusive means small, poorly fitted or top-dose-only effect, or another doubt; inactive means no such curve, though single readings can be large; an effect the other way counts as inactive or inconclusive. Unless noted, on the % scale 0 is the no-effect control and ±100 the full control effect; potency means the concentration at half of the fitted maximal effect.

SMILES	HT1080NT lethal	DT40 TDP1 CPT	KB-V1 cytotox	KB-3-1 tox	HT1080 IDH1KD tx	DT40 TDP1 no CPT
COc1ccc(NC2=C(NCCO)C(=O)c3ccccc3C2=O)cc1	13µM*	11.6µM*	20.6µM*	u	8.2µM*	14.6µM*
CCOc1cccc(C2c3[nH]c4ccccc4c3CCN2C(=O)c2ccccc2F)c1 (stereo not drawn)	x	u	x	x	x	16.4µM*
CC(C)(C)OC(=O)C[C@@H]1C/C=C\C[C@@H](CC(=O)N[C@@H](CO)Cc2ccccc2)C(=O)NC[C@@H](c2ccccc2)OC1=O	-2.1%	23.1µM*	u	i	9.3%	u
COc1ccc(C2c3ccc(O)cc3Oc3ncn4nc(-c5cccnc5)nc4c32)cc1OC (stereo not drawn)	16.4µM*	u	i	u	14.6µM*	11.6µM*
CC(C)(C)OC(=O)NCCC(=O)N/N=C/c1ccc2ncccc2c1	12.9%	2.3%	i	i	14.3%	u
COCCNC(=O)CN(Cc1ccccc1)C(=O)CCC(=O)Nc1nccs1	18.2%	29.5%	i	i	13.9%	7.4%
Cc1ccc2[nH]c(=O)c(C3C(C#N)=C(N)Oc4c3ccc3cccnc43)cc2c1 (stereo not drawn)	-26.7%	20.6µM*	2.59µM*	16.4µM*	u	20.6µM*
CCN(C)C(=O)Oc1cccc([C@H](C)N(C)C)c1	x	-11.4%	x	x	x	-10.8%
CCC(=O)N1c2ccc(S(=O)(=O)N3CCN(c4ccc([N+](=O)[O-])cc4)CC3)cc2CC1C (stereo not drawn)	u	9.2µM*	i	i	6.51µM*	7.31µM*
COc1ccc(-c2ccnc(SCC(=O)c3ccc(Cl)cc3)n2)cc1	2.2%	-25.9%	u	i	8.4%	u
CC1=C(C(=O)N2CCOCC2)CC(CC(=O)NC2CCCCC2)C(=O)N1CCCN1CCCC1=O (stereo not drawn)	11.8%	-12.1%	i	i	4.8%	-14.6%
NCCCNCCCCNC(=O)C(O)NC(=O)CCCCCCN=C(N)N (stereo not drawn)	x	1.19µM*	x	x	x	1.19µM*
COc1ccc(C(=O)Nc2cccc(C)n2)cc1S(=O)(=O)N1CCCc2ccccc21	u	u	u	u	-24.8%	16.4µM*
CC(C)C(OC(=O)CN1C(=O)c2ccccc2C1=O)C(=O)NC1CCCC1 (stereo not drawn)	1.5%	10.2%	i	i	12.7%	2.4%
FC(F)Oc1ccc(-c2c[n+]3c(n2-c2ccccc2)CCCCC3)cc1	u	2.06µM*	i	u	u	1.46µM*
O=C(N/N=C/C(Br)=C/c1ccccc1)c1cccnc1	u	2.59µM*	i	i	-17.7%	2.06µM*
COc1ccc(S(=O)(=O)N2CCCOC2CNC(=O)C(=O)NCCO)cc1 (stereo not drawn)	14.4%	4.8%	i	i	1.8%	1.6%
COc1ccccc1-c1noc(-c2ccccc2C(=O)Nc2cccnc2)n1	-7.4%	u	10.3µM*	i	-2.8%	u
Cc1nn(C)cc1C(C(=O)NC1CCCCC1)N(C(=O)Cc1cccs1)c1ccc(C(C)C)cc1 (stereo not drawn)	u	u	2.91µM*	u	u	u
CC(=O)c1ccc(OCc2cc(C(=O)NC(C)c3cnn(C)c3)no2)cc1 (stereo not drawn)	-5.2%	-29.1%	i	i	3.5%	-5.0%
CCN(C(=O)c1cn(CC)c(=O)c2cc(OC)c(OC)cc12)c1ccc(C)c(C)c1	x	23.1µM*	i	i	x	u
O=C(NCCc1ccccc1)c1ccc2c(c1)N(Cc1c(F)cccc1Cl)C(=O)CS2	x	14.6µM*	i	i	x	9.2µM*
COc1ccccc1C1C(C(C)=O)=C(C)N=c2s/c(=C\c3cc(OC)c(OC)c(OC)c3)c(=O)n21 (stereo not drawn)	-6.6%	16.4µM*	u	i	-6.9%	20.6µM*
CCOC(=O)c1c(NC(=O)CS(=O)(=O)c2ccc(C)cc2)sc2c1CCCCC2	x	u	i	i	x	u
Cn1nnnc1SCC(=O)N(C1CCCCC1)C1CCCCC1	2.2%	16.4µM*	i	i	-6.3%	18.4µM*
O=C(CNC(=O)c1cccc(F)c1)N/N=C/c1cc(Br)ccc1OC(=O)/C=C/c1ccco1	u	7.31µM*	i	u	u	3.66µM*
CC(=O)Nc1ccc(S(=O)(=O)N2CCN(c3ccc(C)c(C)c3)CC2)cc1	x	x	i	i	x	x
CCC(=O)OCc1cnc(C)c2oc(=O)c(C(=O)Nc3ccccc3C(F)(F)F)cc12	x	0.6%	i	i	x	-6.6%
